Outcome and AC50 data for seven compounds are collected here from PubChem BioAssay (EPA / NIEHS).

Read-out in experiment [1]: Vascular cell adhesion molecule 1 (VCAM1), VCAM1 (gene 7412)
The experiment is described as follows: BSK_4H_VCAM1: BioMAP Diversity Plus: 4H Assay for Vascular cell adhesion molecule 1 (VCAM1) Biomarker Activity (AID 2283033).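 On Outcome: cell-surface VCAM-1 protein measured by ELISA.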 To be noted: primary human endothelial cells (HUVEC); actives raise or lower the signal. The procedure, abridged: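 Endpoint derived from bidirectional fitting against DMSO controls of VCAM-1 ELISA signal in umbilical vein endothelial cells sampled at 24 h following treatment.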

Read-out in experiment [2]: urokinase plasminogen activator (uPA), PLAU (gene 5328)
The experiment is described as follows: BSK_BE3C_uPA: BioMAP Diversity Plus: BE3C Assay for urokinase plasminogen activator (uPA) Biomarker Activity (AID 2283038).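 Further: uPA protein level quantified by ELISA in cell cultures; uPA read one day after compound addition.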 To be noted: primary human bronchial epithelial cells; actives raise or lower the signal. Summed up:
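Primary human bronchial epithelial cells, uPA measured by ELISA 24 h after dosing. Bidirectional change relative to DMSO; cytotoxicity checked in parallel cultures by sulforhodamine B total-protein staining.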

Read-out in experiment [3]: Urokinase-type plasminogen activator receptor (uPAR), PLAUR (gene 5329)
The experiment is described as follows: BSK_BE3C_uPAR: BioMAP Diversity Plus: BE3C Assay for Urokinase-type plasminogen activator receptor (uPAR) Biomarker Activity (AID 2283039).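 Further: uPAR protein level measured by ELISA on the cells; cells exposed to compound for one day before measurement.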 To be noted: primary human bronchial epithelial cells; actives raise or lower the signal. The procedure, abridged: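 A uPAR ELISA serves as the readout, taken 24 h after treating primary human bronchial epithelial cells. Responses in either direction are fitted against DMSO, which defines baseline activity.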

Read-out in experiment [4]: Interleukin-6 (IL6), IL6 (gene 3569)
The experiment is described as follows: BSK_CASM3C_IL6: BioMAP Diversity Plus: CASM3C Assay for Interleukin-6 (IL6) Biomarker Activity for (AID 2283040). Conditions: primary human coronary artery smooth muscle cells; actives raise or lower the signal.

Read-out in experiment [5]: Tissue plasminogen activator (tPA), PLAT (gene 5327)
Kind of experiment: BSK_BE3C_tPA: BioMAP Diversity Plus: BE3C Assay for Tissue plasminogen activator (tPA) Biomarker Activity (AID 2283041).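 Further: tPA level quantified by ELISA one day after compound addition.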 To be noted: primary human bronchial epithelial cells; actives raise or lower the signal. The procedure, abridged: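 Bidirectional curve fitting relative to DMSO defined activity, with tPA detected by ELISA in chemically treated human bronchial epithelial primary cells at 24 hours.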

Read-out in experiment [6]: Interleukin-8 (IL8), CXCL8 (gene 3576)
The experiment is described as follows: BSK_CASM3C_IL8: BioMAP Diversity Plus: CASM3C Assay for Interleukin-8 (IL8) Biomarker Activity (AID 2283042).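 Further: IL-8 protein level quantified by ELISA.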 Conditions: primary human coronary artery smooth muscle cells; actives raise or lower the signal.

Read-out in experiment [7]: Human Leukocyte Antigen - DR isotype (HLADR), HLA-DRA (gene 3122)
Kind of experiment: BSK_CASM3C_HLADR: BioMAP Diversity Plus: CASM3C Assay for Human Leukocyte Antigen - DR isotype (HLADR) Biomarker Activity (AID 2283043).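 Further: cell-surface HLA-DR protein level quantified by ELISA.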 To be noted: primary human coronary artery smooth muscle cells; actives raise or lower the signal.

Read-out in experiment [8]: Macrophage colony-stimulating factor (MCSF), CSF1 (gene 1435)
The experiment is described as follows: BSK_CASM3C_MCSF: BioMAP Diversity Plus: CASM3C Assay for Macrophage colony-stimulating factor (MCSF) Biomarker Activity (AID 2283044).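 Further: M-CSF protein amount quantified by ELISA after 24 h exposure.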 Conditions: primary human coronary artery smooth muscle cells; actives raise or lower the signal.

Read-out in experiment [9]: Low-density lipoprotein receptor (LDLR), LDLR (gene 3949)
Kind of experiment: BSK_CASM3C_LDLR: BioMAP Diversity Plus: CASM3C Assay for Low-density lipoprotein receptor (LDLR) Biomarker Activity (AID 2283045).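 Further: LDLR protein level on the cell surface quantified by ELISA.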 To be noted: primary human coronary artery smooth muscle cells; actives raise or lower the signal.

Read-out in experiment [10]: Monocyte Chemoattractant Protein-1 (MCP1), CCL2 (gene 6347)
The experiment is described as follows: BSK_CASM3C_MCP1: BioMAP Diversity Plus: CASM3C Assay for Monocyte Chemoattractant Protein-1 (MCP1) Biomarker Activity (AID 2283046).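 Further: MCP-1 level quantified by ELISA 24 h after dosing.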 Conditions: primary human coronary artery smooth muscle cells; actives raise or lower the signal.

The nature of experiment [11]: BSK_CASM3C_Proliferation: Cell Proliferation Assessment in the BioMAP Diversity Plus: CASM3C Assay (AID 2283047).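 Further: sulforhodamine B total protein stain as relative cell number at 560 nm; sub-confluent cells exposed 48 h before staining; fitted both ways against DMSO so gain or loss of cell number.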 To be noted: primary human coronary artery smooth muscle cells.
Read-out in experiment [12]: Monokine induced gamma interferon (MIG), CXCL9 (gene 4283)
The experiment is described as follows: BSK_CASM3C_MIG: BioMAP Diversity Plus: CASM3C Assay for Monokine induced gamma interferon (MIG) Biomarker Activity (AID 2283048).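 Further: MIG protein level measured by ELISA.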 Conditions: primary human coronary artery smooth muscle cells; actives raise or lower the signal.

Read-out in experiment [13]: serum amyloid A (SAA), SAA1 (gene 6288)
Kind of experiment: BSK_CASM3C_SAA: BioMAP Diversity Plus: CASM3C Assay for serum amyloid A (SAA) Biomarker Activity (AID 2283049).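 Further: SAA protein level quantified by ELISA.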 To be noted: primary human coronary artery smooth muscle cells; actives raise or lower the signal.

Experiment [14] is described as follows: BSK_CASM3C_SRB: Viability Assessment in the BioMAP Diversity Plus: CASM3C Assay (AID 2283050).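 Further: total protein by SRB staining as cytotoxicity measure in parallel cultures; cells exposed to compound for 24 h.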 Conditions: primary human coronary artery smooth muscle cells.
Read-out in experiment [15]: Thrombomodulin, THBD (gene 7056)
The experiment is described as follows: BSK_CASM3C_Thrombomodulin: BioMAP Diversity Plus: CASM3C Assay for Thrombomodulin Biomarker Activity (AID 2283051).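 Further: thrombomodulin protein level measured by ELISA 24 h after dosing.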 Conditions: primary human coronary artery smooth muscle cells; actives raise or lower the signal.

Read-out in experiment [16]: Plasminogen activator inhibitor-1 (PAI1), SERPINE1 (gene 5054)
Kind of experiment: BSK_BE3C_PAI1: BioMAP Diversity Plus: BE3C Assay for Plasminogen activator inhibitor-1 (PAI1) Biomarker Activity (AID 2283037). Conditions: primary human bronchial epithelial cells; actives raise or lower the signal. The procedure, abridged:
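PAI-1 biomarker levels in treated human bronchial epithelial cells are determined by ELISA at 24 h. Both increases and decreases relative to DMSO are fitted.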

Read-out in experiment [17]: Transforming growth factor beta 1 (TGFb1), TGFB1 (gene 7040)
Kind of experiment: BSK_BE3C_TGFb1: BioMAP Diversity Plus: BE3C Assay for Transforming growth factor beta 1 (TGFb1) Biomarker Activity (AID 2283036;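 further: TGF-b1 protein level measured by ELISA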). To be noted: primary human bronchial epithelial cells; actives raise or lower the signal. The procedure, abridged: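 In this human primary bronchial epithelial system, an ELISA quantified TGF-b1 one day after dosing. Endpoint changes in either direction were fitted relative to DMSO.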

Activity calls are given as the source filed them. How the source made its calls: active means hit-call score of the fitted dose curve at least 0.9, where 1 is the maximum; inactive means score below 0.9.

For the compound `CCCCCCCCOC(=O)c1ccc(C(=O)OCCCCCCCC)c(C(=O)OCCCCCCCC)c1`, the result in experiment [1], in [2], in experiment [3], in experiment [4], in experiment [5] and in [6] was inactive. Besides, the outcome in [7], in [8], in experiment [9], in experiment [10], in experiment [11] and in [12] was inactive. Besides, the result in experiment [13], in experiment [14] and in experiment [15] was inactive.
Take `Clc1ccc(Cl)c(Cl)c1`: the outcome in [1], in [2], in experiment [3], in [4], in experiment [5] and in [6] was inactive. The result in experiment [7], in [8], in [9], in [10], in [11] and in [12] was inactive. In addition, the result in [13], in [14] and in [15] was inactive.
For the compound `Cc1ccc(N)c(N)c1`, the AC50 (usually the concentration giving half of the maximal activity seen) in experiment [1] was 8.05 µM (active); in experiment [15] it was 13.7 µM (active). For the same compound, the result in experiment [2], in experiment [3], in [4], in [5], in experiment [6] and in experiment [7] was inactive. Also, the result in experiment [8], in experiment [9], in [10], in [11], in experiment [12] and in experiment [13] was inactive. In addition, the result in experiment [14] was inactive.
Consider `Clc1ccc(C(c2ccc(Cl)cc2)C(Cl)(Cl)Cl)cc1`, for which the AC50 is 25.9 µM (active) in [1]; 31.4 µM (active) in experiment [7]; 14.7 µM (active) in experiment [8]; 32.1 µM (active) in experiment [9]; 36.9 µM (active) in experiment [10]; 29.1 µM (active) in [11]. For the same compound, the concentration at half-maximal activity (AC50) is 33.3 µM (active) in experiment [13], 27.7 µM (active) in [14] and 6.95 µM (active) in experiment [15]. Further, the outcome in experiment [16], in [2], in experiment [3], in [4], in experiment [5] and in experiment [6] was inactive. In addition, in [12], the result was inactive.
With `Nc1ccc(Cl)cc1N`, the AC50 in [1] was 2.74 µM (active); in [11], 6.89 µM (active); in experiment [15] it was 5.73 µM (active). The outcome in experiment [17], in experiment [16], in experiment [2], in [3], in experiment [4] and in [5] was inactive. For the same compound, the result in experiment [6], in experiment [7], in experiment [8], in experiment [9], in [10] and in [12] was inactive. Further, the result in experiment [13] and in experiment [14] was inactive.
On to `Cc1cccc(N)c1N`, for which the AC50 in experiment [1] is 13.6 µM (active); in [8], 3.73 µM (active); in experiment [15], 9.78 µM (active). In addition, the result in experiment [17], in experiment [16], in [2], in experiment [3], in experiment [4] and in [5] was inactive. Moreover, the outcome in experiment [6], in experiment [7], in [9], in experiment [10], in experiment [11] and in experiment [12] was inactive. The result in experiment [13] and in [14] was inactive.
In the case of `Cc1ccc(N)cc1`, the result in experiment [1], in experiment [17], in experiment [16], in [2], in experiment [3] and in experiment [4] was inactive. Also, the outcome in experiment [5], in [6], in experiment [7], in [8], in experiment [9] and in experiment [10] was inactive. The result in experiment [11], in [12], in experiment [13], in [14] and in experiment [15] was inactive.
